Data on seven molecules can be found in PubChem BioAssay (NCATS).

Assay [1] can be described thus: HPAF-II 24hr Apoptosis Induction qHTS against the NCATS CANVASS Library (AID 1347356). Also: 0% is about no effect. The procedure, abridged: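 Luminescent caspase-3/7 signal (DEVD substrate, Caspase-Glo) served as read-out, taken 15 min after reagent addition to HPAF-II cells exposed 24 h to compounds.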
A short description of assay [2]: HEK293 18hr Apoptosis Induction qHTS against the NCATS CANVASS Library (AID 1347357). Also: 0% is about no effect. The procedure, abridged:
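HEK293 cells (500/well, DMEM + 10% FBS) treated with an 11-point series for 18 h at 37 degrees C. Caspase-3/7 activity read by Caspase-Glo luminescence after 15 min at room temperature.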
On the technique in general: In qHTS, concentration-response curves come from the screen itself.

Assay [3] is described as follows: HEK293 24hr Apoptosis Induction qHTS against the NCATS CANVASS Library (AID 1347359). Also: 0% is about no effect. The procedure, abridged:
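HEK293 cells (500/well, DMEM + 10% FBS) were exposed to compounds in an 11-point series for 24 hours at 37 degrees C, then caspase-3/7 activity was read by Caspase-Glo DEVD luciferase luminescence after 15 min.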

Assay [4] is described as follows: HPAF-II 18hr Apoptosis Induction qHTS against the NCATS CANVASS Library (AID 1347360). Also: 0% is about no effect. The procedure, abridged: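 HPAF-II cells at 500/well were exposed for 18 h at 37 C to an 11-point compound series. Caspase-3/7 activity was read by Caspase-Glo luminescence after 15 min at RT.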
The target of assay [5] is Luciferin 4-monooxygenase (Photinus pyralis) (UniProt P08659). In words: Firefly luciferase counterscreen qHTS: Assay Interference Panel against the NCATS CANVASS Library (AID 1347363). Also: 0% is about no effect. The procedure, abridged: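 Purified P. pyralis luciferase was added to compounds (11-point series) preincubated 15 min at room temperature with substrate containing 0.013 mM D-luciferin and 0.013 mM ATP; luminescence was read after 5 min.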
In general terms: The purpose of a counterscreen is to sort out artefacts and off-target activity.

A short description of assay [6]: qHTS for ATAD5 Agonist screened against the NCATS CANVASS Library (AID 1347367).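 Also: luciferase reporter driven by ATAD5 which rises upon DNA damage; 0% is about no effect.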 The procedure, abridged: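 Luciferase reporter under ATAD5 control, stably integrated in HEK293T cells (2000/well). Compounds (11 points) incubated 16 h at 37C; viability read first by CellTiter-Fluor, then luminescence reporting ATAD5 activation. MMS positive control.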
The target in assay [7] is Nuclear receptor subfamily 1 group I member 3 (Homo sapiens) (UniProt Q14994). In words: qHTS for Constitutive Androstane Receptor (CAR) Antagonist screened against the NCATS CANVASS Library (AID 1347372).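 Also: cells stimulated with 50 nM CITCO agonist so inhibition reflects antagonism; % is scaled to controls: 0 for no effect and ±100 for the full control effect.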 The procedure, abridged:
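HepG2 cells stably carrying hCAR and a CYP2B6-2.2kb luciferase reporter were exposed to compounds plus 50 nM CITCO for 24hr at 37C. CAR activity was read by ONE-Glo luminescence, with viability measured first by CellTiter-Fluor.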

Assay [8] has the same target. In words: qHTS for Constitutive Androstane Receptor (CAR) Agonist screened against the NCATS CANVASS Library (AID 1347373).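 Also: every well also contained 1.5 µM PK11195 alongside the test compound.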 Also: potency is read from the fitted curve at half-maximal effect. The procedure, abridged: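 HepG2-hCAR-CYP2B6 cells, 2500/well, attached 4hr; cpd + PK11195 1.5uM final; 24hr 37C 5% CO2. CellTiter-Fluor viability read, then ONE-Glo luminescence for CAR activation.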
Assay [9] in a line: 10-beta competent E. coli microbial cell viability qHTS against the NCATS CANVASS Library (AID 1347376). Also: 0% is about no effect. The procedure, abridged:
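E. coli 10-beta, 0.2 OD; cpds 11-pt; o/n 37C, 5% CO2; BacTiter-Glo 20 min RT; luminescence (ATP) = viable cells. Daunomycin ctrl.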

A short description of assay [10]: qHTS for H2AX Agonists against the NCATS CANVASS Library (AID 1347378). Also: 0% is about no effect. The procedure, abridged:
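CHO-K1 cells (1000/well, overnight at 37C) exposed to compounds at several concentrations for 3 hr at 37C, 0.76% DMSO final. Lysates read by TR-FRET (phospho-H2AX S139 Eu-cryptate antibody / H2AX-d2 antibody) after 24 hr at room temperature; 665/615 nm ratio.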

The nature of assay [11]: Inflammasome Signaling qHTS Counterscreen: IL-1-beta AlphaLISA counterscreen against the NCATS CANVASS Library (AID 1347381).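 Also: cell-free check with purified IL-1β in medium and no THP-1 cells; 0% is about no effect.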 The procedure, abridged:
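Cell-free interference check: compounds added to medium spiked with 4 pg purified IL-1β. Anti-IL-1β acceptor beads (6 ug/mL) with 0.6 nM biotinylated antibody added for 1 h at RT, then streptavidin donor beads (24 ug/mL) for 30 min in the dark. AlphaLISA read at 680/615 nm.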

Assay [12] is described as follows: Cytotoxicity qHTS for assessment of Hepg2 cells membrane integrity screened against the NCATS CANVASS Library (AID 1347387). The procedure, abridged:
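qHTS, 11-pt conc. series, 0.59 nM - 46 uM final; HepG2 2000 cells/well, overnight attachment; 5 hr compound exposure 37C/5% CO2; CytoTox-ONE, 10 min RT; fluorescence ex560/em590 = LDH from damaged membranes.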

The nature of assay [13]: MCF7 Cancer Cell Toxicity qHTS against the NCATS CANVASS Library (AID 1347369). The procedure, abridged:
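MCF7 cells (500/well) were exposed 72 h at 37 °C to compounds in an 11-point series. Viability was read as ATP content by CellTiterGlo luminescence.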

The nature of assay [14]: qHTS to identify inhibitors of the type 1 interferon - major histocompatibility complex class I in skeletal muscle: primary screen against the NCATS Mechanism Interrogation Plate v5.0 (MIPE) Libary (AID 1347411). Also: potency is read from the fitted curve at half-maximal effect; nearly all actives have a fitted effect of over 65% in size. The procedure, abridged:
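Luminescence from HiBiT-tagged endogenous HLA-B*08:01 served as the MHC class I read-out. CRISPR-engineered C25cl48 human myoblasts received 4.0 ng/ml IFN-beta plus compound for 24 hrs, with an 11-point, 1:3 series topping at 46 uM final.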

Assay [15] is described as follows: Primary qHTS for inhibitors of nuclear receptor binding SET domain protein 2 (NSD2) in an isogenic RCH-ACV NSD2 p.E1099K mutant (9B) (AID 1645876). Also: % is scaled to controls: 0 for no effect and ±100 for the full control effect; nearly all actives have a fitted effect of over 70% in size.
The nature of assay [16]: Primary qHTS for inhibitors of nuclear receptor binding SET domain protein 2 (NSD2) in an RCH-ACV wild type WT cells (2C) (AID 1645877). Also: % is scaled to controls: 0 for no effect and ±100 for the full control effect; nearly all actives have a fitted effect of over 70% in size.
Assay [17] has as its target Glutathione peroxidase 1 (Homo sapiens) (UniProt P07203). In words: Primary qHTS Assay for Inhibitors of Recombinant Selenoprotein Glutathione Peroxidase 1 (GPX1) (AID 1845191). Also: nearly all actives have a fitted effect of over 65% in size. The procedure, abridged:
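Recombinant GPX1 (10 nM final) was preincubated with compound for 30 min at room temperature, then reacted with 1 mM GSH, 0.5 mM CHP, 0.5 mM NADPH and 100 nM glutathione reductase; NADPH fluorescence (340/450 nm) was read at 0 and 15 min.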

Assay [18] has as its target Phospholipid hydroperoxide glutathione peroxidase GPX4 (Homo sapiens) (UniProt P36969). In words: Primary qHTS Assay for Inhibitors of Recombinant Selenoprotein Glutathione Peroxidase 4 (GPX4) (AID 1845192). Also: % is scaled to controls: 0 for no effect and ±100 for the full control effect; nearly all actives have a fitted effect of over 65% in size. The note with it: outcome: dose series up to 50 µM unless noted. The procedure, abridged:
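GR-coupled readout: 100 nM GR, 1 mM GSH, 0.5 mM NADPH; NADPH fluorescence (ex 340/em 450 nm) read at t=0 and after 15 min RT. GPX4 200 nM, preincubated 30 min with compound; substrate 0.5 mM CHP.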

The nature of assay [19]: qHTS assay to identify inhibitors of the type 1 interferon - major histocompatibility complex class I in skeletal muscle: Counter screen cell viability and HiBit confirmation (AID 1347412). Also: nearly all actives have a fitted effect of over 60% in size. Also: potency is read from the fitted curve at half-maximal effect. As to activity change, negative = inhibition: % is scaled to controls: 0 for no effect and ±100 for the full control effect. Conditions: iHSKM muscle cells + IFN-b, HiBiT or CellTiter-Glo, 24 h. The procedure, abridged: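 CRISPR HLA-B*08:01-HiBit immortalized human myoblasts (C25cl48) stimulated with 4 ng/ml IFN-beta and compounds (12-point 1:3, top 46 uM final) for 24 h at 37 C. Duplicate plates read by HiBit lytic luminescence or CellTiter Glo ATP.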

“And” between values parts separate entries of the source, which are not always exact repeats. Equal values may be shown once. A number with no mark means an inactive call. Inconclusive results are not listed. The source made the active and inactive calls. Calls follow the shape of the dose curve; as a rule, active = well fitted curve in the direction sought with a large enough effect; inconclusive = small, poorly fitted or top-dose-only effect, or another doubt; inactive = no such curve, though single readings can be large; an effect the other way counts as inactive or inconclusive.

Sequence of Nuclear receptor subfamily 1 group I member 3 (Homo sapiens) (Q14994 whole entry, looked up): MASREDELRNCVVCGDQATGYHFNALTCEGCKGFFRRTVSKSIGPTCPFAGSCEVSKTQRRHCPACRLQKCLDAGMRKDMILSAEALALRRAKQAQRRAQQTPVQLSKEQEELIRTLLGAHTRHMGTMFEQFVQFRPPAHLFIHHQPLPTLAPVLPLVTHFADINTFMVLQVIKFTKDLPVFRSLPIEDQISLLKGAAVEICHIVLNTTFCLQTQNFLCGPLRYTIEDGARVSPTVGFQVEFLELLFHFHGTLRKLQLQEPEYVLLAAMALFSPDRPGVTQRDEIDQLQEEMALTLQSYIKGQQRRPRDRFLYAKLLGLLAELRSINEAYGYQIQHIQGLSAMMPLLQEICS
Sequence of Luciferin 4-monooxygenase (Photinus pyralis) (P08659 whole entry, looked up): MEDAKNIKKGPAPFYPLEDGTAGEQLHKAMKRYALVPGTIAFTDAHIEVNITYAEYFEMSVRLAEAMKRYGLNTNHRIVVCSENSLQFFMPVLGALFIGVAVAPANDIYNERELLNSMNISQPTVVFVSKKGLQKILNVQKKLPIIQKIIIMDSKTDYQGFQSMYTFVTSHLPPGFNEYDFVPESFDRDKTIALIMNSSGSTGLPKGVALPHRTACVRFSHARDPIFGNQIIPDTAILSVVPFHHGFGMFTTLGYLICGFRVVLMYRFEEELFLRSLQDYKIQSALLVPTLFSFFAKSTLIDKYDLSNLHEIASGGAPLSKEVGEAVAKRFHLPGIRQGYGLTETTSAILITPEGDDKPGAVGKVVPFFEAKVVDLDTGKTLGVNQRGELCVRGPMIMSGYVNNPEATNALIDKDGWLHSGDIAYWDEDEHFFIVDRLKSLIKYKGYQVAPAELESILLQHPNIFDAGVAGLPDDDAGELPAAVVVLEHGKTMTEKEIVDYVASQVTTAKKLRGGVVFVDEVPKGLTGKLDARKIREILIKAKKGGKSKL
Sequence of Glutathione peroxidase 1 (Homo sapiens) (P07203 whole entry, looked up): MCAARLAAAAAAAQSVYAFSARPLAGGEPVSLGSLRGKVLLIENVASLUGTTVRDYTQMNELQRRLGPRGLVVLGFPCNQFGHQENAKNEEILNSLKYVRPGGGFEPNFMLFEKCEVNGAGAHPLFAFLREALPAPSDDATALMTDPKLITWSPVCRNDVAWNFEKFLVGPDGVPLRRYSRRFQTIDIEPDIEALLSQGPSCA
Sequence of Phospholipid hydroperoxide glutathione peroxidase GPX4 (Homo sapiens) (P36969 whole entry, looked up): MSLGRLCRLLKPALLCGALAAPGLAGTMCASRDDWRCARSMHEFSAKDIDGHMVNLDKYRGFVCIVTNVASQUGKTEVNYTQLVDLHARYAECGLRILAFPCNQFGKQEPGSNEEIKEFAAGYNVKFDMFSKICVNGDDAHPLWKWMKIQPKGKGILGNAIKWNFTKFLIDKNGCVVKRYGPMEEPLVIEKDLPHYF

With `C=C1C[C@H]2O[C@@H]3[C@@H]4[C@H](CC[C@@](C)(O)[C@@H]42)[C@H](C)COC3(C)[C@@H](OC(=O)CCCCCCC)C[C@H]1O` (some centres undefined), the outcome in assay [1], in [9], in assay [11] and in [12] was inactive. The Potency result in assay [2], in assay [3], in assay [4], in assay [5], in assay [6] and in [7] was “inactive” throughout. Besides, the Potency entry in assay [8] and in assay [10] was “inactive” throughout.

`CC(C)[C@@H]1CC(=O)c2coc3c2[C@H]1C[C@@H](C)C3=O`: the outcome in [1], in [9], in [11] and in [12] was inactive. Also, the Potency result in assay [2], in assay [3], in assay [4], in assay [5], in [6] and in assay [13] was “inactive” each time. The Potency result in [7], in assay [8] and in assay [10] was “inactive” in each case.

In the case of `CC[C@@H]1[C@H](C)[C@H](c2cc(OC)c(OC)cc2OC)[C@@H](C)[C@H](c2cc(OC)c(OC)cc2OC)[C@]12C=C(OC)C(=O)C=C2OC`, the outcome in assay [1], in [11] and in assay [12] was inactive. Further, the Potency entry in assay [2], in assay [3], in assay [5], in [6], in [13] and in [7] was “inactive” throughout. Further, the Potency entry in assay [8] is “inactive”.

Take `O=C1CCC(=O)N(O)CCCCCNC(=O)CCC(=O)N(O)CCCCCNC(=O)CCC(=O)N(O)CCCCCN1`: the molecule was called inactive in assay [1], in [9], in assay [11] and in [12]. Further, the Potency result in assay [2], in assay [3], in assay [4], in assay [5], in assay [6] and in assay [7] was “inactive” in each case. Moreover, the Potency result in assay [8] and in [10] was “inactive” each time.

For `C/C(=C\[C@@H](C)CC/C=C/CC/C=C/C(=O)O)[C@H](O)[C@H](C)C(=O)CCCC1CC(=O)NC(=O)C1`, the molecule was classed as inactive in assay [1], in assay [9], in [11] and in [12]. The Potency result in assay [2], in [3], in [4], in [5], in assay [6] and in [13] was “inactive” in each case. Further, the Potency result in assay [7], in assay [8] and in [10] was “inactive” each time.

With `COc1cc2oc3ccccc3c(=O)c2cc1OC`, the result in [1], in [9], in assay [11] and in assay [12] was inactive. Moreover, the Potency result in [2], in assay [3], in [4], in assay [6], in assay [13] and in [7] was “inactive” each time. In addition, in assay [10], the Potency result was “inactive”. Also, the Potency in assay [8] was 38.2 µM (active).

Regarding `CCc1c(-c2ccccc2C)nc2c(C#N)c[nH]n2c1=O`, the Potency in [14] is 829 nM (active) and 1.31 µM (active); in [19] (HiBiT), 1.4 µM (active) and 787 nM (active). Also, the Potency result in assay [15], in assay [16], in assay [17] and in assay [18] was “inactive” each time. Moreover, in [19] (Viability, at 45.9 µM (top of the series)), the activity change, negative = inhibition is 16.2% and -8.52%.
